# Data reported in PubChem BioAssay AID651819 (National Center for Advancing Translational Sciences (NCATS), 2012).
# Out of some 360,000 compounds screened, about 1,100 (0.31%) were called active. No stated cut-off is given here; in the data, active means activity change below about -30%; inactive means the rest. Shown is part of a subset that was picked to be rich in actives.
# System: cytosolic chaperonin (CCT/TRiC complex)
# Experiment: High-Throughput Screening for Modulators of Cytosolic Chaperonin Activity
# Settings: purified chaperonin ATPase assay, HTRF ADP detection, 30 min; hits give low values
# How it was run: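 TRiC (40 or 20 nM final, by batch activity) in 30 mM Tris pH 7.4, 100 mM KCl, 5 mM MgCl2, 1 mM DTT was treated with compound at 76 uM single dose, then 10 uM ATP, 30 min at 37 °C. ADP was read by HTRF Transcreener.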
# On the % scale 0 is the no-effect control and ±100 the full control effect.
row,Structure (SMILES),activity change
1,Cc1occc1C(=O)Nc1cccc(S(=O)(=O)N2CCOCC2)c1,-3.31% (inactive)
2,O=C(Nc1ccccc1-c1nnn(CC(=O)N2CCCc3ccccc32)n1)c1cccc(Cl)c1,-0.628% (inactive)
3,CC(C)(C)C(=O)NC1CC2CCCC(C1)N2C(=O)Nc1ccccc1F (centres undefined),-5.23% (inactive)
4,O=C(Nc1ccccc1-c1nnn(CC(=O)N2CCN(c3ccccc3)CC2)n1)c1cccs1,-3.64% (inactive)
5,COC(=O)Nc1ncc(CN2C(=O)c3ccccc3C2=O)s1,-0.4% (inactive)
6,Cc1c(O)c(C)c2c(c1O)C(=O)C[C@@H](c1ccccc1)O2,-31.9% (active)
7,CCOc1cccc(NC(=O)Cn2nc(-c3ccc4c(c3)OCCO4)ccc2=O)c1,2.22% (inactive)
8,CCCCC(CC)CNC(=O)CCCCn1c(=O)[nH]c2ccsc2c1=O (centres undefined),1.33% (inactive)
9,COc1ccc(/C=C/C(=O)OCC(=O)NCc2cccs2)cc1OC,-2.94% (inactive)
10,O=C(CCCCCn1c(=S)[nH]c2ccsc2c1=O)NC1CCCCC1,-30.8% (active)
11,O=C(NCCCN1CCOCC1)c1cc(-c2ccccc2F)no1,1.6% (inactive)
12,Cn1c(=O)c(=O)n(C)c2cc(S(=O)(=O)NCCc3ccccc3)ccc21,-5.22% (inactive)
13,O=C(CSCc1c(Cl)cccc1Cl)NN1C(=O)c2ccccc2C1=O,-44% (active)
14,O=C1/C(=C\c2cccnc2)CN(Cc2ccccc2)C/C1=C\c1cccnc1,-1.65% (inactive)
15,Cc1ccccc1NC(=O)C(C)c1ccc(-c2ccccc2)c(F)c1 (centres undefined),-2.15% (inactive)
16,COc1ccc(Nc2cc(Sc3ccc(OC)cc3)ncn2)cc1,-0.999% (inactive)
17,O=C(NCc1ccncc1)C(=O)NCC1OCCN1S(=O)(=O)c1ccc(Br)cc1 (centres undefined),-45.4% (active)
18,O=C(Nc1ccc(Br)cc1)c1cc(S(=O)(=O)Nc2ccccn2)ccc1Cl,-1.07% (inactive)
19,CC(=O)c1c(C)c[nH]c1C,0.144% (inactive)
20,Cc1ccc(S(=O)(=O)NCC(=O)Nc2ccc3c(c2)OCCO3)cc1,-2.11% (inactive)

row,Structure (SMILES),activity change
1,CC(O)(c1cccc(F)c1)c1nc(-c2ccc3c(c2)OCO3)cs1 (centres undefined),-0.833% (inactive)
2,COc1cccc(-c2nn(-c3ccccc3)cc2/C=C(\C#N)C(=O)NCCCn2ccnc2)c1,-0.966% (inactive)
3,CS(=O)(=O)N(Cc1nc2sc3c(c2c(=O)[nH]1)CCCC3)C1CCCCC1,-3.6% (inactive)
4,CN(C)S(=O)(=O)c1cccc(-c2nn(-c3ccccc3)cc2/C=C2\SC(=S)N(CC(=O)O)C2=O)c1,-61.8% (active)
5,Cc1ccc2nc(SCC(=O)NC3CCCC3)[nH]c2c1,-1.34% (inactive)
6,Cc1ccc(O)c(/C=N/NC(=O)COc2ccc3c(C)cc(=O)oc3c2)c1,2.07% (inactive)
7,Nn1c(SCC(=O)Nc2ccc3c(c2)CCC3)nnc1C1CC1,-0.2% (inactive)
8,CCc1ccc(/C=N/NC(=O)c2ccc(OC3CCCC3)cc2)s1,-13.3% (inactive)
9,COc1ccc(CC(=O)c2ccc(O)cc2O)cc1OC,-38.8% (active)
10,Cc1ccc2nc(-c3ccncc3)cc(C(=O)Nc3ccc(OC(F)F)cc3)c2c1,-2.42% (inactive)
11,O=C1c2ccccc2C(O)N1Cc1ccccc1 (centres undefined),-1.07% (inactive)
12,Cc1ccc(C2C(C#N)C(C#N)N3CCCN23)cc1 (centres undefined),0.118% (inactive)
13,CCOC(=O)C1CCN(C(=O)COc2cc(C)c(Br)c(C)c2)CC1,-2.02% (inactive)
14,CC(=O)c1ccc(NC(=O)CCc2nnc3ccc(NCc4ccco4)nn23)cc1,-1.16% (inactive)
15,CC(C)C(NC(=O)C1CCC(C(C)(C)C)CC1)C(=O)NCCCN1CCCCC1 (centres undefined),0.128% (inactive)
16,COc1cc(C=O)ccc1Oc1nnnn1-c1ccccc1,0.228% (inactive)
17,CN1CCN(c2ccncc2S(=O)(=O)N2CCCC2)CC1,-0.238% (inactive)
18,OC(c1ccccc1)c1nc(-c2cnc3ccccc3c2)cs1 (centres undefined),-40.1% (active)
19,Cc1c(CN2CCC(CO)(CCOc3ccccc3)CC2)[nH]c2ccc(Cl)cc12,-56% (active)
20,COc1c(Br)cc2c(C)c(C(=O)N3CCOCC3)oc2c1Br,-0.84% (inactive)

row,Structure (SMILES),activity change
1,O=C(CCN1C(=O)[C@@H]2Cc3ccccc3CN2C1=O)NCc1ccccc1,-37.1% (active)
2,O=C(CSCc1ccccc1Cl)NNC(=O)c1ccccc1,-0.322% (inactive)
3,CCOc1ccccc1NC(=O)CCc1nnc2ccc(NCc3ccco3)nn12,1.37% (inactive)
4,CCCSc1nsc(N)n1,-1.36% (inactive)
5,CC1CCC2(CC1)NC(=O)N(CC(=O)c1cccn1C)C2=O (centres undefined),0.876% (inactive)
6,CN(C)S(=O)(=O)N1CCC(Oc2cccc(C(=O)NCCCC3CCCC3)c2)CC1,-87.6% (active)
7,O=C1CCC(=O)N1c1ccc(NCCc2ccccc2F)c([N+](=O)[O-])c1,-1.58% (inactive)
8,COc1ccc(CCNS(=O)(=O)c2ccc(Cl)s2)cc1OC,-1.56% (inactive)
9,CCc1ccc(C(=O)N2CCN(S(=O)(=O)c3sc(C(=O)O)c(C)c3C(=O)O)CC2)cc1,-1.96% (inactive)
10,Cc1ccc2c(c1)c1ncnc(N3CCc4ccccc4C3)c1n2C,1.95% (inactive)
11,CC(CO)(CO)NC(=O)c1ccc(=O)[nH]n1,1.59% (inactive)
12,O=C(Nc1ccc(Cl)cc1)/C(=C1\CCCN1)[N+](=O)[O-],0.411% (inactive)
13,O=C(NCc1ccco1)C1CCCN(S(=O)(=O)c2cccc3nonc23)C1 (centres undefined),-0.959% (inactive)
14,Cc1nc(SCC(=O)NC2CCCC2)[nH]c(=O)c1C,-0.123% (inactive)
15,CCO[C@H]1OC(C(=O)N2CCN(Cc3ccccc3)CC2)=C[C@@H](c2cn(C(C)=O)c3ccccc23)[C@@H]1CCCO,0.631% (inactive)
16,Cc1ccccc1CNC(=O)CCC(=O)N1Cc2ccccc2Oc2ncccc21,-84.3% (active)
17,COC(=O)c1sccc1N/N=C(\C)c1ccc(F)c(Cl)c1,0.343% (inactive)
18,CC1(C)CC[C@]2(C(=O)O)CC[C@]3(C)C(=CCC4[C@@]5(C)CC[C@H](O)C(C)(C)C5[C@H](O)C[C@]43C)[C@@H]2C1 (some centres undefined),0.294% (inactive)
19,CC(C)N(C(=O)Cn1c(SCC(=O)N2CCN(c3ccccc3)CC2)nc2ccccc21)C(C)C,-3.64% (inactive)
